PME-1 primary – PME-1 (human) inhibition; Q9Y570; inhibition, % at 5.9 µM; AID 2130; recombinant PME-1, FP-Rh probe fluorescence polarization; actives 0.53% (n = 320,000);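 active = inhibition above the campaign mean of all compounds plus 3 SD, cut at about 26% in these data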;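 note: competitive labeling of PME-1 active site by serine hydrolase directed probe; inhibitors block probe labeling so polarization falls and inhibition rises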
Target sequence (Q9Y570 whole entry, looked up): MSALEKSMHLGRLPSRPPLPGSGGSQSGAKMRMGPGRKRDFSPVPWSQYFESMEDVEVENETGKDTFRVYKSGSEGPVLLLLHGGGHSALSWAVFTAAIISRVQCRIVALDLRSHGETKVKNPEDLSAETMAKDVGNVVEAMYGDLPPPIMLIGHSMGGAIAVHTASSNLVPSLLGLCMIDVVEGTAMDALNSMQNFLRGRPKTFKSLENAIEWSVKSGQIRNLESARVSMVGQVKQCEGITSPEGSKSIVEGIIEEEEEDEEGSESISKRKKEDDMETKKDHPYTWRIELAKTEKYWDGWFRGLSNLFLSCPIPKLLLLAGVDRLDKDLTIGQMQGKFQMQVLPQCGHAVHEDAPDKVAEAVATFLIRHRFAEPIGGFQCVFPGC
PREPL inhibitor – inhibitors of human prolyl oligopeptidase-like enzyme PREPL | Q4J6C6 | recombinant PREPL, fluorescence polarization activity-based probe | inhibition, % at 5.96 µM | actives 0.68% (n = 320,000); in the data active = inhibition above about 43%
LYPLA1 inh – blocks human lysophospholipase 1, a PME1 counter-screen. recombinant LYPLA1, FP-Rh probe fluorescence polarization. inhibition, % at 5.9 µM. actives 0.16% (n = 320,000). AID 2174;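 active = inhibition above the mean of all tested compounds plus 3 SD, set per campaign, cut at about 14% in these data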;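 note: inhibitors block serine hydrolase probe labeling of LYPLA1 so polarization falls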
Target sequence (O75608 whole entry, looked up): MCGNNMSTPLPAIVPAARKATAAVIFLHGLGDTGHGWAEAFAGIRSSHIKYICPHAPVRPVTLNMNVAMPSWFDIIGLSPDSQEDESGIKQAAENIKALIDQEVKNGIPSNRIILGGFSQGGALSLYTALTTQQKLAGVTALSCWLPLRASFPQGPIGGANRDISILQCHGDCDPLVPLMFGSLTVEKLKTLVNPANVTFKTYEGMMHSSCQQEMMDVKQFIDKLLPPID
MEX-5 binding – C. elegans MEX-5 TCR-2 RNA binding activity; Q9XUB2; MEX-5/FITC-TCR2 RNA binding, fluorescence polarization; hits give low values; activity score (negative = inhibition of binding), % at 10 µM; actives 0.38% (n = 300,000); AID 1832;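 active = inhibition past about -25% in most replicates, and total fluorescence under double the plate's negative control median, limit read from the data; inconclusive = replicates evenly split on the limit, or fluorescence at least double controls; inactive = too little inhibition in most replicates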
LYPLA2 inh – counter-screen for PME1 inhibitors: inhibitors of human LYPLA2; actives 0.38% (n = 320,000); recombinant LYPLA2, FP-Rh probe fluorescence polarization; O95372; inhibition, % at 5.9 µM;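 active = inhibition above the screen-wide mean plus 3 SD, limit set per campaign, cut at about 26% in these data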
Fam108B inh – blocks mouse Fam108B hydrolase in RBBP9 counter-screen; recombinant Fam108B, FP-Rh probe fluorescence polarization; inhibition, % at 9.51 µM; actives 0.33% (n = 300,000); AID 1947;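 active = inhibition above the screen mean inhibition plus 3 SD, computed separately per campaign, cut at about 18% in these data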;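 note: inhibitors lower polarization as less probe binds the enzyme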
Fam108b inh conf – confirmation of mouse Fam108b serine hydrolase inhibitors; shares compounds with Fam108B inh; recombinant Fam108b, FP-Rh probe fluorescence polarization; inhibition, % at 9.51 µM; actives 44% (n = 930); AID 1978;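 active = inhibition above a limit from the primary screen, the mean over all compounds plus 3 SD, cut at about 19% in these data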;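 note: inhibitors free the probe so polarization falls as inhibition rises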
Fam108b inh – inhibits mouse Fam108b in gel-based ABPP; shares compounds with Fam108B inh; recombinant Fam108b, fluorophosphonate probe; inhibition, % at 20 µM; actives 44% (n = 260); AID 588649; in the data active = inhibition above about 40%
Each line names hits and unclear results; the compound was inactive in the other large screens (follow-up assays come after a bar, where shown). Rows were chosen to be rich in hits. Some 1.6% of all compounds tested hit in one or more screens of this group.

Cc1ccc(-n2c(SCC(=O)Nc3cccc(S(=O)(=O)NC4=NCCCCC4)c3)nc3ccccc3c2=O)cc1C	none
O=C(c1cc(O)c(O)c([N+](=O)[O-])c1)c1ccccc1F	Fam108B inh 49 (no result: MEX-5 binding) | Fam108b inh conf 91 | Fam108b inh inactive
OC(Cc1ccncc1)(c1ccccc1)c1ccccc1	none
CCOC(=O)/C(=N\Nc1ccc(Cl)cc1)c1csc(Nc2ccccc2)n1	PME-1 primary 29.2, Fam108B inh 20.7 | Fam108b inh conf 27.2
COc1ccc(S(=O)(=O)/N=C2\C=C(Nc3ccc(O)cc3)C(=O)c3ccccc32)cc1	PME-1 primary 36, Fam108B inh 28 | Fam108b inh conf 37 | Fam108b inh 65
Cc1cccc(NC(=O)/C(C#N)=C/c2cn(CC(=O)NCc3ccco3)c3ccccc23)c1	none (no result: MEX-5 binding)
Cn1c(=N)n(CC(=O)c2ccc(Cl)c(Cl)c2)c2ccccc21	Fam108B inh 21 | Fam108b inh conf inactive
Cn1c(SCC(=O)N/N=C/c2ccc([N+](=O)[O-])s2)nnc1-c1ccccc1	Fam108B inh 20.9 | Fam108b inh conf inactive
CCOC(=O)[C@H](CCc1ccccc1)N[C@@H](C)C(=O)N1CCC[C@H]1C(=O)O	none
CCC/C(=N/NC(=O)c1cccc(Cl)c1)c1ccccc1	none
Cc1ccc(N(Cc2ccccc2)C(=O)c2ccc(S(=O)(=O)N3CCOCC3)cc2)cc1	none
O=C(C[n+]1cc[nH]c1)c1ccc(Cl)cc1	none (no result: PME-1 primary, PREPL inhibitor, LYPLA1 inh, LYPLA2 inh, Fam108B inh)
Cc1ccc2nc(/C(C#N)=C\c3ccc(N4CCCCC4)c([N+](=O)[O-])c3)[nH]c2c1	PME-1 primary 67.5, Fam108B inh 31.0 | Fam108b inh conf inactive
O=C(O)C1Nc2ccc(OC(F)(F)F)cc2C2C=CCC12 (stereo not drawn)	Fam108B inh 22.5 | Fam108b inh conf inactive
CCCCn1c(N)c(N(CCOC)C(=O)CSCc2ccccc2C)c(=O)[nH]c1=O	Fam108B inh 27 | Fam108b inh conf inactive
Cc1ccc(S(=O)(=O)N(C)C)cc1NC(=O)c1cc(=O)c2ccccc2o1	Fam108B inh 21.0 | Fam108b inh conf 32.9 | Fam108b inh inactive
COc1ccccc1NC(=O)c1cc2cc(Br)ccc2cc1O	Fam108B inh 38.1 | Fam108b inh conf inactive
COc1cccc(N2CCN(S(=O)(=O)c3ccc4nc(-c5ccccc5)[nH]c4c3)CC2)c1	Fam108B inh 21 | Fam108b inh conf inactive
Oc1ccc(/C=N/Nc2cccc3cccnc23)c(O)c1	PME-1 primary 36, Fam108B inh 21 | Fam108b inh conf 21
COc1cccc2c1NC(C(=O)O)C1CC=CC21 (stereo not drawn)	MEX-5 binding -76.4, Fam108B inh 53.4 | Fam108b inh conf inactive
COc1cc(C)c(CN2CCSCC2)cc1C	none
C=CCOc1ccc(Br)cc1CNC(C)(C)CO	none
COc1ccc(N=Nc2nc3cc(Br)c(Br)cc3n2C)c(OC)c1	PME-1 primary 61.3, Fam108B inh 31.3 (no result: MEX-5 binding) | Fam108b inh conf inactive
C/C(=N\NC(=O)c1ccc(-c2ccccc2)cc1)C1C(=O)c2ccccc2C1=O	Fam108B inh 26.6 | Fam108b inh conf 24.6
CCCc1cc(SCC(=O)Nc2c(C)n(C)n(-c3ccccc3)c2=O)n2c(nc3ccccc32)c1C#N	Fam108B inh 24.0 | Fam108b inh conf 22.6
Cc1ccc(OCC(=O)Nc2oc(-c3ccccc3)c(-c3ccccc3)c2C#N)cc1	none
COc1cc(-c2nc(-c3ccc4c(c3)-c3ccccc3S4(=O)=O)c(-c3ccccc3)[nH]2)cc(OC)c1O	Fam108B inh 32.3 | Fam108b inh conf 36.7 | Fam108b inh 80.0
Cn1c(=O)c(C#N)c(-c2ccc(F)cc2)c2cc(C(=O)c3cc(Cl)cc(Cl)c3O)cnc21	PME-1 primary 63.4, Fam108B inh 22.4 | Fam108b inh conf 21.5
O=C(Cc1ccc(F)cc1)N1CCN(c2ccc([N+](=O)[O-])cc2)CC1	none (no result: PME-1 primary, PREPL inhibitor, LYPLA1 inh, LYPLA2 inh, Fam108B inh)
CCc1c(C(=O)Nc2ccc(OC)c(Cl)c2)[nH]c(C)c1C(C)=O	Fam108B inh 19.0 | Fam108b inh conf 39.5 | Fam108b inh inactive
COc1ccc(Nc2nc(-c3ccccc3O)nc3ccccc23)cc1	Fam108B inh 25 | Fam108b inh conf inactive
CSc1nnc(Nc2ccccc2C)s1	none
O=[N+]([O-])c1ccc(N/N=C/c2ccccc2O)cc1	PME-1 primary 45, Fam108B inh 47 | Fam108b inh conf 30
COc1cccc(NC(=O)CN(C)C(=O)C2CCN(C(=O)c3ccccc3C)CC2)c1	Fam108B inh 18.8 | Fam108b inh conf inactive
O=c1oc2cc(O)c(Cl)cc2c2ccccc12	none
CCOc1ccccc1NC(=O)CCS(=O)(=O)c1ccc2c(c1)CC(C)N2C(C)=O (stereo not drawn)	none
Nc1nn2c(-c3ccccc3)cc(=O)[nH]c2c1N=Nc1ccc(O)cc1	Fam108B inh 21 | Fam108b inh conf inactive
CN(c1ccccc1)S(=O)(=O)c1cccc(NC(=O)c2cc(=O)c3ccccc3o2)c1	none
COc1ccc(S(=O)(=O)N2CCOCC2)cc1NC(=O)c1cc(=O)[nH]c2ccccc12	none (no result: MEX-5 binding, Fam108B inh)
COc1cccc(/C=N/Nc2ncnc3scc(-c4ccccc4)c23)c1O	Fam108B inh 23 | Fam108b inh conf inactive
COc1ccc(-c2cc(C(=O)Nc3ccc(C)c(N)c3)c3ccccc3n2)cc1	none
COC(=O)c1sc(NC(=O)C(C)C)c(C(=O)OC)c1C	none
CCOC(=O)C1=C(C)N(C)C(=S)NC1c1cc(OC)ccc1OC (stereo not drawn)	none
COc1ccc(CNc2nc3ccccc3n2C)c(OC)c1	none
COc1cccc(OC)c1C(=O)Nc1sc2c(c1C(N)=O)CCN(Cc1ccccc1)C2	none
CC1=CC(C#N)(C#N)C(C#N)(C#N)C(c2ccccc2)N1 (stereo not drawn)	PME-1 primary 50.4, LYPLA1 inh 41.7, MEX-5 binding -53.5, LYPLA2 inh 44.4, Fam108B inh 42.8 | Fam108b inh conf inactive
Nn1c(SCc2ccccc2F)nnc1-c1cccnc1	none
O=C(O)c1ccc(N/N=C/C2=C(N3CCOCC3)C(=C\c3ccccc3)/CC2)cc1	MEX-5 binding inconclusive, Fam108B inh 18.9 | Fam108b inh conf 22.0
Cc1cc(OCC(=O)NCCCN2CCOCC2)c2c(C)c(C)c(=O)oc2c1	none
O=C(CSc1nncs1)N1CCN(C(=O)c2ccco2)CC1	none
CC(C(=O)Nc1sc2c(c1C(=O)NCC1CCCO1)CCC2)N1C(=O)c2ccccc2C1=O (stereo not drawn)	none
C=C(C)Cn1c(SCC)nc2ccccc2c1=O	none
CCOc1ccc2[nH]c(C(=O)N/N=C/c3cc(OC)c(OC)c(OC)c3)cc2c1	Fam108B inh 28.5 | Fam108b inh conf inactive
CC1CCN(C(=O)C2CCN(S(=O)(=O)c3ccc4c(c3)CC(C)N4C(=O)C3CC3)CC2)CC1 (stereo not drawn)	none

Bioassay records (PubChem)
